This excerpt belongs to a sample that is enriched for hits.
Sa growth inh – S. aureus growth inhibition | relative growth, % (no concentration beside the values) | 0.53% of 170,000 active | S. aureus RN4220 growth, OD600, 20 h, 42 °C; active compounds read low;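 active means relative growth at most 50% at the other temperature and 20+ points below 30 °C, or under 10% at both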
S aureus helic – S. aureus DNA helicase inhibition; purified S. aureus helicase, fluorescence unwinding assay; inhibition, % (no concentration beside the values); 0.05% of 120,000 active; in the data active means inhibition above about 25%, passing the limit was not always enough;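 further: 0% = mean of negative control wells and 100% = mean of positive control wells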
* hit, by the source's call; x = not tested or not shown; ! = a repeat was not active.

SMILES	Sa growth inh	S aureus helic
CC1(C)COC(/C=C(\N)c2ccc(Br)cc2)=N1	115	6
CC1CCCC(NC(=O)CSc2ccc3c(c2)OCCO3)C1C (centres undefined)	81	-11
O=C(c1cn(Cc2ccccc2)nc1-c1ccccc1)N1CCN(CCO)CC1	84	-9
Cc1ccc(Cn2c(C(C)O)nc3ccccc32)cc1 (centres undefined)	x	20
CCNc1nc(SCC(=O)NC(=O)NCc2ccccc2)nc2sc3c(c12)CCN(C)C3	83	x
Cc1ccc(C(=O)CC(=O)c2ccccc2O)cc1	0.8*	2
NNC(=O)c1ccco1	104	11
O=C(Oc1ccccc1OC(=O)c1ccccc1)c1ccccc1	96	11
CC1(C)N=C(SCC(=O)Nc2ccccc2)C(c2ccccc2)=N1	80	-14
CC1(C)CC(=S)C=C(N2CCOCC2)C1	96	-14
Cc1oc2c(c1C(=O)NCCc1ccccc1)C(=O)c1ccccc1C2=O	15	4
CC(=O)Nc1ccc(S(=O)(=O)Nc2ccc([N+](=O)[O-])cc2)cc1	77	x
S=c1[nH]nc(-c2ccncc2)o1	83	16
CCn1c(NCCSc2nc3ccccc3n2C)nc2ccccc21	109	8
Cc1ccc2oc(-c3ccccc3)cc(=NCCO)c2c1	102.8	44.0*
CCC(=O)c1ccc(OCC(=O)NCCOc2ccccc2)cc1	85	-17
O=C(Oc1cccc2cccnc12)c1ccccc1	1.7*!	-6
O=C(Oc1ccccc1-c1ccccc1)c1cncc(Br)c1	108	-23
NC(=O)COc1cccc2cccnc12	107	4
CCCCCn1c(NCc2ccc(N(C)C)cc2)nc2ccccc21	73	8
N/C(Cn1ccccc1=O)=N\O	82	-14
COCC(C)NC(N)=S (centres undefined)	106	8
CC1Cn2c(nnc2-c2cccc(O)c2)S1 (centres undefined)	105	-5
Cc1nccn1CC(=O)N1c2ccccc2Sc2ccccc21	-0.3*	6
Cc1oc2c(c1C(=O)N1CCCCC1)C(=O)c1ccccc1C2=O	39	-4
SMILES	Sa growth inh	S aureus helic
COC(=O)C(N)c1c[nH]c2ccccc12 (centres undefined)	101	-3
COc1cc(CC(=O)OCC(N)=O)cc(OC)c1OC	96	-14
COc1cc(/C=N/NC(=O)c2cc(-c3cccn3C)n[nH]2)cc(OC)c1OC	-0.2*	32
COc1c(N2C[C@@H]3CCCN[C@@H]3C2)c(F)cc2c(=O)c(C(=O)O)cn(C3CC3)c12	-0.9*	x
NC[C@H]1O[C@H](O[C@H]2[C@H](O)[C@@H](O[C@H]3O[C@H](CO)[C@@H](O)[C@H](N)[C@H]3O)[C@H](N)C[C@@H]2N)[C@H](N)C[C@@H]1O	-0.6*!	x
Cc1oc2c(c1C(=O)NC1CCCCC1)C(=O)c1ccccc1C2=O	8.8*	-2
CSc1cc(-c2sc(-c3cccs3)nc2C)[nH]n1	52	x
c1ccc(-n2nnnc2SSc2nnnn2-c2ccccc2)cc1	89	-2
O=C(N/N=C/c1ccccc1)c1cc(-c2ccccc2)n[nH]1	94	16
Cc1cc(C)cc(OC(=O)CCN2C(=O)c3ccccc3C2=O)c1	-1.1*	17
CCNc1nc(-c2cc(C)n(-c3ccc4c(c3)OCCO4)c2C)cs1	90	10
COc1ccc(/C=N/N2CCN(C)CC2)cc1	106	3
O=C(CCC(=O)N1CCN(S(=O)(=O)Cc2ccccc2)CC1)c1cccs1	120	7
CC(NC(=O)CSCc1cccs1)c1ccccc1 (centres undefined)	98	14
C/S(=N\S(=O)(=O)c1ccc(Cl)cc1)c1ccccc1 (centres undefined)	105.7	x
Cc1cccc(-n2nnnc2S(C)(=O)=O)c1	-0.6*	x
CCn1c(=O)c(CCC(=O)NCc2ccc3c(c2)OCO3)c(C)c2c(C)nn(-c3cccc(C)c3)c21	99	0
O=C(CC(=O)c1ccccc1O)c1ccc(Cl)cc1	1.1*	-2
COC(=O)c1nc2ccccc2n1Cc1ccc(C)cc1	45*	-12
Cn1ccnc1SC(=O)N1c2ccccc2Sc2ccccc21	118	2
O=c1c(=NNc2ccccc2)c(=O)c2ccccc12	99	x
C[C@@H](O)[C@H]1C(=O)N2C(C(=O)O)=C(SCCN=CN)C[C@H]12	29.5*	x
COc1ccc(/C=N/n2ncc3ccccc32)cc1	27*	14
O=C(Oc1cccc2cccnc12)c1cc(C(F)(F)F)cc(C(F)(F)F)c1	1.3*	x
NS(=O)(=O)c1ccc(Cl)c(C(=O)Nc2ccc(Cl)cc2)c1	106	-4
SMILES	Sa growth inh	S aureus helic
Cc1oc2c(c1C(=O)NC1CCCC1)C(=O)c1ccccc1C2=O	3.9*	10
CCOc1ccc(NC(=O)CSc2oc(-c3ccccc3)nc2S(=O)(=O)c2ccccc2)cc1	118	14
O=C(Nc1nnc(C2CC2)o1)c1ccc(S(=O)(=O)N2CCCCC2)cc1	12	5
Cc1oc2c(c1C(=O)N1CCC(C)CC1)C(=O)c1ccccc1C2=O	49	11
CC[C@@]1(O)C[C@H](O[C@H]2C[C@H](N(C)C)[C@H](O[C@H]3C[C@H](O)[C@H](O[C@H]4CCC(=O)[C@H](C)O4)[C@H](C)O3)[C@H](C)O2)c2c(cc3c(c2O)C(=O)c2c(O)cccc2C3=O)[C@H]1C(=O)OC	76	x
N#CCOC(=O)c1nc(-c2ccccc2)n(-c2ccccc2)n1	97	-9
CC(C)Oc1ncc(C(F)(F)F)cc1Cl	90	-9
CCN(CC)CCC(=O)c1ccc(OC(C)C)cc1	60	-3
CC[C@H]1OC(=O)[C@H](C)[C@@H](O[C@H]2C[C@@](C)(OC)[C@@H](O)[C@H](C)O2)[C@H](C)[C@@H](O[C@@H]2O[C@H](C)C[C@H](N(C)C)[C@H]2O)[C@](C)(OC)C[C@@H](C)C(=O)[C@H](C)[C@@H](O)[C@]1(C)O	-0.8*	x
O=S1(=O)C=C(Sc2nnnn2-c2ccccc2)c2ccccc21	-1.7*	4
CCN(CC)c1ccc(NC(=O)CN(C)Cc2ccccc2C)cc1	80	3
CN1CCN(c2ccc(NC(=O)COc3ccc(Br)cc3)cc2)CC1	107	7
O=C(Oc1cccc2cccnc12)C1CCCCC1	182	6
COc1cccc2c1C(=O)c1c(O)c3c(c(O)c1C2=O)C[C@@](O)(C(C)=O)C[C@@H]3O[C@H]1C[C@H](N)[C@H](O)[C@H](C)O1	18	x
Cc1nc2nc(SCC(=O)N3CCC4(CC3)OCCO4)nn2c(C)c1Cc1ccccc1Cl	86	3
O=C(Oc1cccc2cccnc12)c1cccc(F)c1	1.6*	9
Fc1cc2c(c(CSc3nc4ccccc4s3)c1)OCOC2	85	x
O=C(O)Cn1ccccc1=O	44*	7
O=C(O)c1cccc(OCc2cscn2)c1	96	-16
CC1CCCCN1S(=O)(=O)c1ccc(C(=O)Nc2nnc(C3CC3)o2)cc1 (centres undefined)	0.0*	17
O=c1c(=NNc2nn[nH]n2)c(=O)c2ccccc12	1.4*	11
O=S(=O)(c1ccc(Oc2ncnc3sc4c(c23)CCC4)cc1)N1CCOCC1	97	2
COc1ccc(C(=O)CC(=O)c2ccccc2O)cc1	87	16
Cc1ccc(SCC(=O)Nc2cccc3nsnc23)c(C)c1	80	4
Cn1c(=NC(=O)CSCC(=O)N2CCCc3ccccc32)sc2ccccc21	86	9
O=C(CCN1C(=O)c2ccccc2C1=O)Oc1ccc(Cl)cc1	114	4
COc1cc(S(=O)(=O)N2CCN(c3cc(C)ccc3C)CC2)c(OC)cc1Cl	112	3
CC(CCc1ccco1)Nc1nc(-c2ccccc2F)no1 (centres undefined)	90	-1
Cc1oc2c(c1C(=O)NC(C)(C)C)C(=O)c1ccccc1C2=O	5.7*	-13
